Compound activity from PubChem BioAssay.
BAZ2B block – BAZ2B (human) inhibition; Q9UIF8; AlphaScreen BAZ2B-H3K14Ac peptide displacement; Potency, µM (titrated, usually from 114 µM), without a hit: at the highest dose activity change, negative = inhibition, most hits filed as inhibitors; actives 4.4% (n = 360,000); further: on the % scale 0 is the no-effect control and ±100 the full control effect; nearly all actives have a fitted effect of over 60% in size
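Multi-concentration screen (max 110 uM) measuring displacement of acetylated histone H3 peptide from BAZ2B by AlphaScreen, using 50 nM protein, 50 nM peptide and 10 ug/mL streptavidin donor plus Ni-chelate acceptor beads.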
L3MBTL1 block – blocks human L3MBTL1; AlphaScreen L3MBTL1–H3K9me1 peptide binding; Potency, µM (doses to about 57.1 µM), without a hit: at the highest dose activity, negative = inhibition, actives largely listed as inhibitors; actives 0.66% (n = 230,000); AID 485360; further: on the % scale 0 is the no-effect control and ±100 the full control effect; nearly all actives have a fitted effect of over 60% in size
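AlphaScreen proximity signal between nickel-chelate acceptor and streptavidin donor beads (final 10 ug/mL) reports binding of 50 nM L3MBTL1 to 75 nM biotin-H3 K9me1 peptide; complex incubated with compounds 30 min at room temperature; cefsulodin titration as control.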
HP1b chromo inh – blocks HP1-beta chromodomain binding to methylated histone tails; P83916; AlphaScreen HP1-beta / biotin-H3K9me3 peptide binding; Potency, µM (highest dose often 114 µM), for inactives: at the highest dose activity change, negative = inhibition, most hits filed as inhibitors; actives 0.56% (n = 390,000); AID 540317; further: nearly all actives have a fitted effect of over 70% in size
Target sequence (P83916 whole entry, looked up): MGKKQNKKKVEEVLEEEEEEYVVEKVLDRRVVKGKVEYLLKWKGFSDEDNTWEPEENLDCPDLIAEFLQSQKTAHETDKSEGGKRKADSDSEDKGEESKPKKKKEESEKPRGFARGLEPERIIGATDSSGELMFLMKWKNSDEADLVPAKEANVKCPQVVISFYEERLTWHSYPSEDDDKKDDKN
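HP1-beta protein (50 nM final) preincubated 30 min at room temperature with biotinylated H3(1-18)K9me3 peptide (50 nM) in PBS pH 7.4, 0.01% Tween-20, then compound added for 30 min. AlphaScreen streptavidin donor/nickel chelate acceptor beads (10 ug/mL final), 30 min dark, luminescence read.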
G9a block – blocks human histone lysine methyltransferase G9a | Potency, µM (highest dose often 102 µM), for inactives: at the top dose activity, negative = inhibition, actives largely listed as inhibitors | G9a H3K9 monomethylation, AlphaScreen, 2 h | actives 8.8% (n = 350,000) | AID 504332; further: on the % scale 0 is the no-effect control and ±100 the full control effect; nearly all actives have a fitted effect of over 75% in size
Target sequence (Q96KQ7 913-1193 limits assumed): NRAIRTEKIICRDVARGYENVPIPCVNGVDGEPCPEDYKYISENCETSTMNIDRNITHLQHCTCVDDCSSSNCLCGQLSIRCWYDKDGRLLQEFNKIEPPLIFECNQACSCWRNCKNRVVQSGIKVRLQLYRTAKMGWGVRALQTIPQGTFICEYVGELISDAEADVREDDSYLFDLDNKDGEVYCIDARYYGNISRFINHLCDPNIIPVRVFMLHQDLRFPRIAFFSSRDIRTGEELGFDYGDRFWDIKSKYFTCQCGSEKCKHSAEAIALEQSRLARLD
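Signal arises when biotinylated H3K9 peptide, once monomethylated, bridges streptavidin donor and antibody-captured acceptor beads. Enzyme at 20 nM was preincubated 15 min with test compounds; peptide 500 nM and SAM 20 uM then reacted for 2 h.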
JMJD2A Tudor inh – inhibitors of human JMJD2A Tudor domain | AlphaScreen JMJD2A-Tudor / H3K4me3 peptide binding | Potency, µM (doses to about 114 µM), for the others: top-dose activity change, negative = inhibition, hits mostly inhibitors | actives 4.4% (n = 390,000); further: on the % scale 0 is the no-effect control and ±100 the full control effect; nearly all actives have a fitted effect of over 50% in size
Numbers without * were called inactive; [ ] = another dose, or the depositor's remark. Only some compounds are listed: those with a hit (about 11% of all), similar ones and a draw of the others. The call rests on the fitted dose curve; in most records, active means well fitted inhibition curve with a large enough effect; inconclusive means small, poorly fitted or top-dose-only effect; inactive means no such curve, though single readings can be large or run the other way. Potency means the concentration at half of the fitted maximal effect.

What do the screens show for `COc1ccc(OC)c(-c2noc(N3CCN(c4cc(C)ccc4C)CC3)n2)c1`?
BAZ2B block: -16%; HP1b chromo inh: 8%; G9a block: -2%[59 µM]; JMJD2A Tudor inh: -22%

What do the screens show for `COc1ccc(N=NC2=C(O)CC(C)(C)CC2=O)c(OC)c1`?
BAZ2B block: inconclusive; L3MBTL1 block: -21%; HP1b chromo inh: -19%; G9a block: 28µM*; JMJD2A Tudor inh: -34%

How did COc1ccc(NC(=O)c2sc3nc4c(cc3c2N)CN(C(C)C)CC4)c(OC)c1 do in these assays?
BAZ2B block: inconclusive; HP1b chromo inh: -8%; G9a block: 11µM*; JMJD2A Tudor inh: inconclusive

Results for CCN(CC)c1ccc(/C=N\N2CCN(Cc3ccc(C)cc3)CC2)cc1 ?
BAZ2B block: 18µM*; L3MBTL1 block: inconclusive; HP1b chromo inh: 20µM*; G9a block: 7.1µM*; JMJD2A Tudor inh: 22µM*

What do the screens show for `COc1ccc(OCC(=O)Nc2cc3c(cc2C(=O)O)OCCCO3)cc1`?
BAZ2B block: 3%; HP1b chromo inh: 19%; G9a block: 14µM*; JMJD2A Tudor inh: -20%

What do the screens show for `Cc1ccc(/C=N/n2c(-c3ccco3)n[nH]c2=S)cc1`?
BAZ2B block: inconclusive; L3MBTL1 block: -10%; HP1b chromo inh: 56µM*; G9a block: 0.63µM*; JMJD2A Tudor inh: 10µM*

Results for Cn1cc([N+](=O)[O-])c(C(=O)Nc2ccc(-c3nc4ccccc4[nH]3)cc2)n1 ?
BAZ2B block: inconclusive; L3MBTL1 block: 5%; HP1b chromo inh: 12%; G9a block: -9%[59 µM]; JMJD2A Tudor inh: 56µM*

Results for O=C(O)c1ccccc1OC1=NS(=O)(=O)c2ccccc21 ?
JMJD2A Tudor inh: 79µM*

How did COc1ccc(NC(=S)N2CCN(S(=O)(=O)c3ccc(OC)cc3)CC2)cc1 do in these assays?
BAZ2B block: inconclusive; HP1b chromo inh: 10%; JMJD2A Tudor inh: 89µM*

How did Cc1nn(-c2ccccc2)c(-n2cccc2)c1C(=O)NCCc1ccc(Cl)cc1 do in these assays?
BAZ2B block: 1%; HP1b chromo inh: 87%; G9a block: 56%[59 µM]; JMJD2A Tudor inh: 11%

Results for CCOC(=O)C1CCCN(c2c(C(=O)c3ccc(C)cc3)cnc3ccc(OCC)cc23)C1 (centres undefined) ?
BAZ2B block: 50µM*; HP1b chromo inh: -17%; G9a block: 1.4µM*; JMJD2A Tudor inh: 35µM*

How did COC(=O)c1ccc(NC(=O)CC2C(=O)N(c3ccc(F)cc3)C(=O)N2Cc2ccc(OC)cc2)cc1 (centres undefined) do in these assays?
BAZ2B block: -17%; HP1b chromo inh: 44%; G9a block: 2%[59 µM]; JMJD2A Tudor inh: -4%

Results for CCOC(=O)c1c(C)[nH]c(C)c1S(=O)(=O)N1CCC(C(=O)NCc2ccc(C)cc2)CC1 ?
BAZ2B block: -14%; HP1b chromo inh: 4%; G9a block: -8%[59 µM]; JMJD2A Tudor inh: -17%

How did O=C(Cc1ccc(F)cc1)NCCc1csc2nc(-c3ccc(Cl)cc3)nn12 do in these assays?
BAZ2B block: 5%; HP1b chromo inh: 24%[57 µM]; G9a block: 3%[59 µM]; JMJD2A Tudor inh: -8%

Results for Cc1nn(-c2ccccc2)c2c1CC(=O)Nc1ccccc1-2 ?
HP1b chromo inh: 32%; JMJD2A Tudor inh: -14%

How did O=C(O)c1ccn(Cn2cnc3ccccc32)n1 do in these assays?
BAZ2B block: inconclusive; L3MBTL1 block: 6%; HP1b chromo inh: 4%; G9a block: inconclusive; JMJD2A Tudor inh: 22µM*

Results for COC(=O)c1cc(NC(=O)Cc2ccc(OC)c(OC)c2)cc(C(=O)OC)c1 ?
BAZ2B block: 3%; L3MBTL1 block: 2%; HP1b chromo inh: 3%; G9a block: 9%; JMJD2A Tudor inh: 45µM*

How did CCCc1nnc(NC(=O)c2cc(=O)c3cc(C)c(C)cc3o2)s1 do in these assays?
BAZ2B block: -3%; HP1b chromo inh: 37%; G9a block: 1%[59 µM]; JMJD2A Tudor inh: -10%

Results for CCOC(=O)CC1Sc2ccccc2NC1=O (centres undefined) ?
BAZ2B block: -5%; L3MBTL1 block: 17%; HP1b chromo inh: 36%; G9a block: 10µM*; JMJD2A Tudor inh: 0%

How did CC1=NN(c2ccc(C)c(C)c2)C(=O)/C1=C/c1ccc2c(c1)n(C)c(=O)n2C do in these assays?
BAZ2B block: inconclusive; L3MBTL1 block: -9%; HP1b chromo inh: 2%; G9a block: 7.1µM*; JMJD2A Tudor inh: -19%

Results for O=C(O)CCCN=CC1=C(O)CNC1=O ?
BAZ2B block: -18%; L3MBTL1 block: -1%; HP1b chromo inh: -16%; G9a block: inconclusive; JMJD2A Tudor inh: 22µM*

Results for O=C(CN1C(=O)COc2ccc(S(=O)(=O)N3CCCCCC3)cc21)Nc1cccc(Cl)c1 ?
BAZ2B block: -19%; HP1b chromo inh: -12%; G9a block: -27%[59 µM]; JMJD2A Tudor inh: -24%

What do the screens show for `CS(=O)(=O)N1CCC2(CCN(c3ccccn3)CC2)CC1`?
G9a block: 3%[12.7 µM]

What do the screens show for `O=C(NC1CC(=O)N(c2cccc(F)c2)C1)c1cc2ccccc2o1` (centres undefined)?
BAZ2B block: 5%; HP1b chromo inh: 24%; G9a block: -9%[59 µM]; JMJD2A Tudor inh: 1%

What do the screens show for `Cc1nn(-c2ccccc2)cc1C(c1c(N)[nH]c(=S)[nH]c1=O)c1c(N)[nH]c(=S)[nH]c1=O`?
BAZ2B block: -36%; L3MBTL1 block: -17%; HP1b chromo inh: 14%; G9a block: 32µM*; JMJD2A Tudor inh: -15%[11.4 µM]

Results for COc1ccccc1C=CC(=O)C=Cc1ccccc1OC ?
HP1b chromo inh: 0%; JMJD2A Tudor inh: -28%

How did COc1ccccc1-c1ccc(/C=C2/C=C(CC(C)C)OC2=O)o1 do in these assays?
BAZ2B block: 40µM*; L3MBTL1 block: inconclusive; HP1b chromo inh: inconclusive; G9a block: 10µM*; JMJD2A Tudor inh: inconclusive

How did CC1CC(Nc2cccc(O)c2)=CC(=O)O1 (centres undefined) do in these assays?
BAZ2B block: -16%; HP1b chromo inh: 18%; G9a block: 1%[2.33 µM]; JMJD2A Tudor inh: 4%

How did C/C(=N\NC(=O)c1cc(-c2cccc([N+](=O)[O-])c2)n[nH]1)c1ccccc1O do in these assays?
BAZ2B block: 8.9µM*; L3MBTL1 block: inconclusive; HP1b chromo inh: 27%; G9a block: 16%; JMJD2A Tudor inh: 14µM*
